Screen size: about 5,500 compounds; about 2,000 (36%) were called active. Not shown: some 18% with an inconclusive outcome. No stated cut-off is given here; in the data, active means normalized growth mostly below about 0.91 (no sharp cut-off); inconclusive means no clear call, values can overlap the other calls; inactive means mostly above about 0.92. The list shows a part of the results.
Test: chemical genetic growth profiling, strain panel (AID 1159580);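 further: tested at 20 µM; growth read once vehicle control cultures reached saturation at 30 °C; 1 = growth at the plate median or of vehicle wells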
Details: growth OD

Measured: normalized growth

NCC(=O)c1ccccc1
inactive: S. cerevisiae deletion strains, locus YJR075W, strain HOC1, stronger effect = lower value 1.05 | S. cerevisiae deletion strains, locus YKL009W, strain mrt4, stronger effect = lower value 0.981 | S. cerevisiae deletion strains, locus YKL068W, stronger effect = lower value 1 | S. cerevisiae deletion strains, locus YKL085W, strain MDH1 (second series), stronger effect = lower value 0.988 | S. cerevisiae deletion strains, locus YKL085W, strain MDH1, stronger effect = lower value 0.988 | S. cerevisiae deletion strains, locus YKL160W, strain elf1, stronger effect = lower value 1 | S. cerevisiae deletion strains, locus YKL190W, strain CNB1, stronger effect = lower value 1.02 | S. cerevisiae deletion strains, locus YKR001C, strain vps1, stronger effect = lower value 0.988 | S. cerevisiae deletion strains, locus YKR026C, strain gcn3, stronger effect = lower value 1 | S. cerevisiae deletion strains, locus YKR091W, strain srl3, stronger effect = lower value 0.997 | S. cerevisiae deletion strains, locus YLL001W, strain dnm1, stronger effect = lower value 1 | S. cerevisiae deletion strains, locus YLL026W, stronger effect = lower value 1 | S. cerevisiae deletion strains, locus YLL041C, strain sdh2, stronger effect = lower value 1 | S. cerevisiae deletion strains, locus YLR027C, strain aat2, stronger effect = lower value 0.997 | S. cerevisiae deletion strains, locus YLR039C, strain RIC1, stronger effect = lower value 1.03 | S. cerevisiae deletion strains, locus YLR058C, strain SHM2, stronger effect = lower value 1.02 | S. cerevisiae deletion strains, locus YLR102C, strain apc9, stronger effect = lower value 0.988 | S. cerevisiae deletion strains, locus YLR113W, strain HOG1, stronger effect = lower value 1.07 | S. cerevisiae deletion strains, locus YLR221C, strain rsa3, stronger effect = lower value 1.02 | S. cerevisiae deletion strains, locus YLR258W, strain gsy2, stronger effect = lower value 0.977 | S. cerevisiae deletion strains, locus YLR262C, strain YPT6 (second series), stronger effect = lower value 1.03 | S. cerevisiae deletion strains, locus YLR262C, strain YPT6, stronger effect = lower value 1.02 | S. cerevisiae deletion strains, locus YLR268W, strain sec22, stronger effect = lower value 0.986 | S. cerevisiae deletion strains, locus YLR320W, strain mms22, stronger effect = lower value 0.991 | S. cerevisiae deletion strains, locus YLR330W, strain CHS5, stronger effect = lower value 1.02 | S. cerevisiae deletion strains, locus YLR342W, strain FKS1 (second series), stronger effect = lower value 0.988 | S. cerevisiae deletion strains, locus YLR342W, strain FKS1, stronger effect = lower value 0.992 | S. cerevisiae deletion strains, locus YLR357W, strain rsc2, stronger effect = lower value 0.966 | S. cerevisiae deletion strains, locus YLR370C, strain arc18, stronger effect = lower value 1.01 | S. cerevisiae deletion strains, locus YLR371W, strain rom2, stronger effect = lower value 0.993 | S. cerevisiae deletion strains, locus YLR384C, strain iki3, stronger effect = lower value 1.01 | S. cerevisiae deletion strains, locus YLR418C, strain cdc73, stronger effect = lower value 1 | S. cerevisiae deletion strains, locus YML016C, strain PPZ1, stronger effect = lower value 1.02 | S. cerevisiae deletion strains, locus YML032C, strain rad52, stronger effect = lower value 0.986 | S. cerevisiae deletion strains, locus YML120C, strain ndi1, stronger effect = lower value 0.989 | S. cerevisiae deletion strains, locus YML124C, strain tub3, stronger effect = lower value 0.993 | S. cerevisiae deletion strains, locus YMR058W, strain fet3, stronger effect = lower value 1.01 | S. cerevisiae deletion strains, locus YMR078C, strain ctf18, stronger effect = lower value 1 | S. cerevisiae deletion strains, locus YMR125W, strain sto1, stronger effect = lower value 1.01 | S. cerevisiae deletion strains, locus YMR129W, stronger effect = lower value 1 | S. cerevisiae deletion strains, locus YMR205C, strain PFK2, stronger effect = lower value 1.01 | S. cerevisiae deletion strains, locus YMR223W, strain ubp8, stronger effect = lower value 0.987 | S. cerevisiae deletion strains, locus YMR231W, strain pep5, stronger effect = lower value 0.992 | S. cerevisiae deletion strains, locus YMR263W, strain SAP30, stronger effect = lower value 1.04 | S. cerevisiae deletion strains, locus YMR307W, strain GAS1, stronger effect = lower value 1.02 | S. cerevisiae deletion strains, locus YNL067W, strain RPL9B, stronger effect = lower value 1.04 | S. cerevisiae deletion strains, locus YNL071W, strain lat1, stronger effect = lower value 0.998 | S. cerevisiae deletion strains, locus YNL128W, strain TEP1, stronger effect = lower value 1.05 | S. cerevisiae deletion strains, locus YNL153C, strain GIM3, stronger effect = lower value 1.02 | S. cerevisiae deletion strains, locus YNL183C, strain NPR1, stronger effect = lower value 0.995 | S. cerevisiae deletion strains, locus YNL209W, strain ssb2, stronger effect = lower value 1 | S. cerevisiae deletion strains, locus YNL233W, strain BNI4, stronger effect = lower value 1.02 | S. cerevisiae deletion strains, locus YNL248C, strain rpa49, stronger effect = lower value 0.99 | S. cerevisiae deletion strains, locus YNL250W, strain rad50, stronger effect = lower value 0.985 | S. cerevisiae deletion strains, locus YNL271C, strain bni1, stronger effect = lower value 0.986 | S. cerevisiae deletion strains, locus YNL298W, strain CLA4, stronger effect = lower value 0.994 | S. cerevisiae deletion strains, locus YNL307C, strain MCK1, stronger effect = lower value 0.987 | S. cerevisiae deletion strains, locus YNL322C, strain KRE1 (second series), stronger effect = lower value 0.989 | S. cerevisiae deletion strains, locus YNL322C, strain KRE1, stronger effect = lower value 1.03 | S. cerevisiae deletion strains, locus YNR049C, strain mso1, stronger effect = lower value 1.02 | S. cerevisiae deletion strains, locus YNR052C, strain pop2, stronger effect = lower value 0.995 | S. cerevisiae deletion strains, locus YOL006C, strain TOP1, stronger effect = lower value 1.09 | S. cerevisiae deletion strains, locus YOL012C, strain htz1 1.45 | S. cerevisiae deletion strains, locus YOL147C, strain pex11, stronger effect = lower value 0.993 | S. cerevisiae deletion strains, locus YOR001W, strain rrp6, stronger effect = lower value 1.01 | S. cerevisiae deletion strains, locus YOR061W, strain CKA2, stronger effect = lower value 1.01 | S. cerevisiae deletion strains, locus YOR069W, strain VPS5, stronger effect = lower value 1.01 | S. cerevisiae deletion strains, locus YOR070C, strain gyp1, stronger effect = lower value 1 | S. cerevisiae deletion strains, locus YOR080W, strain dia2, stronger effect = lower value 0.995 | S. cerevisiae deletion strains, locus YOR083W, strain WHI5, stronger effect = lower value 0.994 | S. cerevisiae deletion strains, locus YOR106W, strain vam3, stronger effect = lower value 1.02 | S. cerevisiae deletion strains, locus YOR136W, strain idh2, stronger effect = lower value 0.991 | S. cerevisiae deletion strains, locus YOR144C, strain elg1, stronger effect = lower value 0.999 | S. cerevisiae deletion strains, locus YOR184W, strain ser1, stronger effect = lower value 0.983 | S. cerevisiae deletion strains, locus YOR231W, strain MKK1, stronger effect = lower value 1.08 | S. cerevisiae deletion strains, locus YOR265W, strain rbl2, stronger effect = lower value 1.01 | S. cerevisiae deletion strains, locus YOR270C, strain vph1, stronger effect = lower value 1.06 | S. cerevisiae deletion strains, locus YOR290C, strain snf2, stronger effect = lower value 0.998 | S. cerevisiae deletion strains, locus YOR316C, strain cot1, stronger effect = lower value 0.992 | S. cerevisiae deletion strains, locus YPL051W, strain arl3, stronger effect = lower value 1.01 | S. cerevisiae deletion strains, locus YPL055C, strain LGE1, stronger effect = lower value 1.06 | S. cerevisiae deletion strains, locus YPL078C, strain atp4, stronger effect = lower value 1.02 | S. cerevisiae deletion strains, locus YPL106C, strain sse1, stronger effect = lower value 0.973 | S. cerevisiae deletion strains, locus YPL240C, strain hsp82, stronger effect = lower value 0.996 | S. cerevisiae deletion strains, locus YPL241C, strain CIN2, stronger effect = lower value 1.02 | S. cerevisiae deletion strains, locus YPL256C, strain CLN2, stronger effect = lower value 1.05 | S. cerevisiae deletion strains, locus YPR119W, strain clb2, stronger effect = lower value 0.996 | S. cerevisiae deletion strains, locus YPR141C, strain kar3, stronger effect = lower value 0.993 | S. cerevisiae deletion strains, locus YPR163C, strain tif3, stronger effect = lower value 0.99 | S. cerevisiae deletion strains, locus YPR167C, strain met16, stronger effect = lower value 0.991 | S. cerevisiae deletion strains, strain wtn01, stronger effect = lower value 0.987 | S. cerevisiae strains, strain wild type, stronger effect = lower value 1.01

From PubChem BioAssay AID1159580 (chemical genetic matrix, 2015)
